Results: PubChem BioAssay AID778 (Sanford-Burnham Center for Chemical Genomics, 2007)
Hit rate of the full screen: of about 96,000 compounds, about 20,000 (21%) were called active. The list is a sample of the results. A number with no mark means an inactive call.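 How the source made its calls: active means CYP2C19 inhibition above a set limit at 5 µM in the primary screen (cut at about 50% in these data); inactive means the rest.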

Each compound was assayed against Cytochrome P450 2C19 (Homo sapiens) (UniProt P33261) (assay: blockers of cytochrome P450 2C19 activity – biochemical, luminescence, ADME assay, primary screen (AID 778;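 further: plate controls were negative control wells for no effect and 2.5 mM tranylcypromine positive control for full effect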)). Settings: CYP2C19 Supersomes, luciferin-H EGE luminescence, 30 min; at 5 µM; hits give high values.
Chain of Cytochrome P450 2C19 (Homo sapiens) (P33261 whole entry, looked up): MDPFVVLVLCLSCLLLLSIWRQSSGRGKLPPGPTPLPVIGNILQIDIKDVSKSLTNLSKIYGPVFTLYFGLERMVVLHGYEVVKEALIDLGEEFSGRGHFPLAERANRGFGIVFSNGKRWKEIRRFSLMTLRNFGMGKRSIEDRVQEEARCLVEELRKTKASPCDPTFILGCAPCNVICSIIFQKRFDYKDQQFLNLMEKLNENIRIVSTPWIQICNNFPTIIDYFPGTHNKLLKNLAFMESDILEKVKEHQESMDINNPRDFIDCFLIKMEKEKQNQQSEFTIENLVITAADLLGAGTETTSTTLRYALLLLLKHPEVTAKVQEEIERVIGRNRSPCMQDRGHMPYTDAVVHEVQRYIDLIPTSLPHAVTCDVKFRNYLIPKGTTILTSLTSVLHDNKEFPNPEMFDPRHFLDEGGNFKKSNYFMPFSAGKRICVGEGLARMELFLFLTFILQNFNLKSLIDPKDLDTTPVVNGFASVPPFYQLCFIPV

Compared with `CCc1ccc2c(c1)cc(CN(C(=S)Nc1ccccc1Cl)C1CC1)c1nnnn12`, `Cc1ccc(-n2nc3cc(Cl)c(NC(=O)c4ccco4)cc3n2)cc1` is higher in inhibition: -11.2% for the first, 10.3% for the second.

Going from `Cc1nc2ccccc2c2oc(C(=O)NCCCN3CCC(C)CC3)cc12` to `O=C(NCCN1CCOCC1)[C@H](Cc1ccccc1)N1C(=O)c2ccccc2C1=O`, the inhibition falls from -6.7% to -8.6%.

First: CC1Oc2ccccc2N(Cc2cccnc2)C1=O (configuration not stated)
Second: O=C(NC1(C(F)(F)F)NC(=O)N(Cc2cccnc2)C1=O)c1ccccc1Cl (configuration not stated)
The inhibition of the first is lower: 26.8% for the first, 39.8% for the second.

First: O=C(COc1ccc(Cl)cc1)NCCSc1ccccc1
Second: CCC(C)OC(=O)C(C)Oc1ccc(-c2ccccc2)cc1 (configuration not stated)
The inhibition of the first is higher: 14.6% for the first, 0.6% for the second.

Compared with `CCc1ccccc1N(CC(=O)NCCSCc1ccco1)S(C)(=O)=O`, `CCN(CC)C(=O)CSc1nnc(CNc2ccc(F)cc2)n1Cc1ccco1` is lower in inhibition: 24% for the first, -8.4% for the second.

First: COC(=O)c1ccccc1NC(=O)CSc1ccccn1
Second: O=C(Nc1ccccc1Cl)O/N=C(/c1ccccc1)c1ccccn1
The inhibition of the first is higher: 26.9% for the first, 21.3% for the second.

First: Cc1cccc(N(CC(=O)Nc2ccc(-c3nc4ccc(C)cc4s3)cc2)S(C)(=O)=O)c1
Second: Cc1ccc(C)c(NC(=O)c2ccc(OC(=O)c3ccco3)cc2)c1
The inhibition of the first is lower: 1.8% for the first, 4.9% for the second.

Going from `Nc1nnc(SCCN2C(=O)c3ccccc3S2(=O)=O)s1` to `CSCCC(C(=O)NC1=NCCS1)N1C(=O)c2ccccc2C1=O` (configuration not stated), the inhibition falls from 29% to 17.5%.

Compared with `O=C(N/N=C/c1ccsc1)c1cc(O)cc(O)c1`, `COC(=O)c1sccc1NC(=O)c1cc(OC)c(OC)c(OC)c1` is lower in inhibition: 7% for the first, 5.1% for the second.

Compared with `Nc1nc(C23CC4CC(CC(C4)C2)C3)cs1`, `Cc1nc([N+](=O)[O-])nn1C12CC3CC(CC(Br)(C3)C1)C2` is lower in inhibition: 40.8% for the first, 15.2% for the second.

First: O=C(NCN1CCN(CCO)CC1)c1cnccn1
Second: CCOC(=O)N1CCN(CC(=O)n2c(C)c(C)c3ccccc32)CC1
The inhibition of the first is lower: -8.6% for the first, 37.1% for the second.

First: Cc1ccc(S(=O)(=O)N(C)C2(C)CCS(=O)(=O)C2)cc1 (configuration not stated)
Second: Cc1ccc(S(=O)(=O)NC(=O)N2CCCC(C)(C)C2)cc1
The inhibition of the first is higher: 18.3% for the first, -4.4% for the second.

Going from `Cc1ccc(S(=O)(=O)N2CCOCC2)cc1C(=O)NCc1ccc(F)cc1` to `Cn1c(SCC(=O)Nc2cccc(O)c2)nnc1-c1ccc(S(=O)(=O)N2CCOCC2)cc1`, the inhibition falls from 15.3% to 2.3%.

Going from `CCN(CC)S(=O)(=O)c1ccc(N2CCOCC2)c(C(=O)O)c1` to `O=C(c1ccc(S(=O)(=O)N2CCOCC2)cc1)N1CCN(c2ccccc2)CC1`, the inhibition falls from 9.1% to -4.7%.

Compared with `Cc1cc(OC(=O)c2ccc(Cl)cc2)cc(=O)n1C`, `CSc1ccc(C#N)cc1NC(=O)c1ccc(Cl)cc1` is higher in inhibition: -5.3% for the first, 3% for the second.

Compared with `O=C(N1CCOCC1)N(Cc1ccccc1)c1ccccn1`, `c1ccc(-n2nnnc2N2CCOCC2)cc1` is higher in inhibition: 31.3% for the first, 33.5% for the second.

Going from `COc1ccc(Cc2nnc(NS(=O)(=O)Cc3ccccc3)s2)cc1` to `CCC(CC)c1nnc(NS(=O)(=O)Cc2ccccc2)s1`, the inhibition falls from 9% to -10.5%.

Going from `Cc1cccc(NC(=O)CSc2nnc(NC(=O)CN3CCOCC3)s2)c1` to `Cc1cccc(NC(=O)CN2C(=O)CNC2=O)c1`, the inhibition falls from 0.9% to -10.1%.

Going from `CCc1nnc(NC(=O)CSc2nc3c(c(=O)n2-c2ccccc2OC)SCC3)s1` to `Cc1cc(=O)[nH]c(SCC(=O)N2c3ccccc3CC2C)n1` (configuration not stated), the inhibition falls from 11.4% to 1.8%.

Going from `CS(=O)(=O)c1ccc2nc(NC(=O)CN3CCCCCC3)sc2c1` to `COc1ccc(C(=O)Nc2nc(-c3ccc(S(=O)(=O)N4CCOCC4)cc3)cs2)cc1`, the inhibition rises from -6% to 14.6%.

Compared with `Cc1nnc(SCC(=O)N2CCN(c3ccccc3)CC2)n1-c1ccccc1`, `O=C(CSc1nc2ccccc2o1)N1CCN(c2ccc(Cl)cc2)CC1` is higher in inhibition: -4.9% for the first, 4.3% for the second.

First: CCS(=O)(=O)c1ccc2oc(SCC(=O)N3c4ccccc4CC3C)nc2c1 (configuration not stated)
Second: CCn1nc(NC(=O)c2ccco2)c2cc3ccc(C)cc3nc21
The inhibition of the first is lower: -8.1% for the first, 7.9% for the second.

Going from `Cc1ccccc1Nc1nc(N)nc(CN2CCN(c3ccccn3)CC2)n1` to `O=[N+]([O-])c1ccc(N2CCN(S(=O)(=O)c3ccc4ccccc4c3)CC2)cc1NCc1ccco1`, the inhibition rises from 12.9% to 19.1%.

Going from `COc1ccc(Cn2cccc(NC(=O)Nc3ccc(C#N)cc3)c2=O)cc1` to `COc1ccc(/C=C(\NC(=O)c2ccc(OC)c(OC)c2)C(=O)NCCc2c[nH]c3ccccc23)cc1`, the inhibition rises from 5.5% to 35.2%.

First: Cc1cc(/C=C2/SC(=O)N(CC(=O)OC(C)C)C2=O)c(C)n1C
Second: CCOC(=O)c1sc(=S)n2c1[nH]c(=O)c1ccc(C(=O)OC)cc12
The inhibition of the first is higher: 1.6% for the first, -1.3% for the second.

First: Cc1c(NC(=O)CSc2cccc3cccnc23)c(=O)n(-c2ccccc2)n1C
Second: O=C(NCc1ccco1)c1nc(-c2ccccc2)n(-c2ccccc2)n1
The inhibition of the first is lower: -13.9% for the first, 25.6% for the second.

Going from `CC1CCc2c(c3ccccc3[nH]c2=O)O1` (configuration not stated) to `O=C1C(C=NCC2CCCO2)=C(O)c2ccccc21` (configuration not stated), the inhibition falls from 25.5% to 8.1%.

First: CC1CN(c2nc(-c3ccccc3)nnc2-c2ccccc2)CC(C)O1 (configuration not stated)
Second: Cn1nc(-c2ccccc2)c(-c2nc(-c3ccc(Cl)cc3)no2)c1Cl
The inhibition of the first is higher: -3.1% for the first, -16.4% for the second.

Going from `O=C(Nc1ccccc1C(F)(F)F)c1cc(-c2ccc(O)cc2)on1` to `N#C/C(=C(/O)Cc1cccc2ccccc12)c1nc2ccccc2s1`, the inhibition falls from 6.8% to -0.2%.

First: CCC1=[N+]([O-])C(C)(/C(C)=N\O)N(O)C1(C)C (configuration not stated)
Second: CCCc1nc(N)nc2c1C(=O)CC(C)(C)C2
The inhibition of the first is higher: 23.5% for the first, 7.6% for the second.

Going from `NC(=O)Cn1c(=O)oc2ccccc21` to `N=C(N)SCc1cccc2ccccc12`, the inhibition rises from -6.4% to -3.6%.

Going from `CC(C)(C)NC(=O)c1cc(NC(=O)c2ccco2)cc(NC(=O)c2ccco2)c1` to `O=C(NC1(C(F)(F)F)N=C2SCCN2C1=O)c1ccco1` (configuration not stated), the inhibition falls from 20.8% to -15.5%.

Going from `CCOC(=O)N1CCC(NC(=O)c2cnn3ccccc23)CC1` to `Cc1ccc2oc(=O)c3cnn(CC(=O)N(Cc4ccco4)C4CCCCC4)c3c2c1`, the inhibition rises from 5.9% to 7.4%.

Compared with `CCCCCCC(=O)Nc1nc(C)c(-c2csc(Nc3cc(Cl)ccc3OC)n2)s1`, `CCCCC(=O)Nc1nc(C)c(-c2csc(Nc3ccc(Cl)cc3)n2)s1` is higher in inhibition: -7.7% for the first, 45.9% for the second.

Compared with `O=C(Nc1cc(N2CCOCC2)ncn1)NC1(C(F)(F)F)Oc2ccc(Cl)cc2O1` (configuration not stated), `O=C1N=C(N2CCOCC2)S/C1=C\C=C/c1ccccc1` is higher in inhibition: 1% for the first, 10.8% for the second.

First: CSCCC(NC(N)=O)C(=O)N(C)CC(=O)Nc1ccc(C)cc1 (configuration not stated)
Second: CC(C)c1ccc(/C=C/C(=O)NNC(=O)c2cccnc2)cc1
The inhibition of the first is higher: 3.3% for the first, 1.1% for the second.

First: Cc1ccsc1/C=C1\SC(N2CCOCC2)=NC1=O
Second: O=S(=O)(c1ccc2ccccc2c1)N1CCN(S(=O)(=O)N2CCOCC2)CC1
The inhibition of the first is higher: 29% for the first, 20.2% for the second.

First: CCCCN=C1N/C(=C\c2ccco2)C(=O)N1c1ccccc1
Second: Cc1c2cn[nH]c(=O)c2c(C)n1Cc1ccc(F)cc1
The inhibition of the first is lower: 0.7% for the first, 48.3% for the second.

For `C=CCn1c(SCc2csc(C)n2)nc2scc(-c3ccc(C)o3)c2c1=O`, the inhibition was 16.7%.

With `CC12c3ccccc3C(c3ccccc31)C1C(=O)N(Cc3cccnc3)C(=O)C12` (configuration not stated) the inhibition was 81.2% (active).
With `COc1cccc(N(CC(=O)NCCSc2ccccn2)S(C)(=O)=O)c1` the inhibition was 53.8% (active).
In the case of `O=C(CCSc1ccccc1)NCCSc1ccccn1`, the inhibition is reported as 71% (active).
With `Cc1ccc(S(=O)(=O)C2(S(=O)(=O)c3ccc(C)cc3)CCCC2)cc1` the inhibition was 83.3% (active).
In the case of `CN(C)S(=O)(=O)c1ccc(N2CCCC2)c(C(=O)NCc2ccccc2)c1`, the inhibition is reported as 62.4% (active).
For `Cc1cccc(NC(=O)CN2CCCN(S(=O)(=O)c3ccc(Br)s3)CC2)c1`, the inhibition was 67.4% (active).
In the case of `O=C(CSc1nc2ccccc2o1)N1CCN(c2ccccc2)CC1`, the inhibition is reported as 55.6% (active).
For `CC1Cc2ccccc2N1C(=O)CSc1nc2ccccc2o1` (configuration not stated), the inhibition was 76.8% (active).
For `O=C(Nc1cccn(Cc2c(Cl)cccc2Cl)c1=O)c1ccc(Cl)cc1`, the inhibition was 79.9% (active).
For `Clc1ccc(-c2nnc(-c3ccccc3)nc2N2CCSCC2)cc1`, the inhibition was 72% (active).
`Cn1ccs/c1=N\S(=O)(=O)c1ccc(C(C)(C)C)cc1` was tested, and the inhibition was 65% (active).
With `O=C1C(Cl)=C(N2CCOCC2)C(=O)N1c1ccccc1` the inhibition was 84.7% (active).
For `CCOC(=O)C1=C(C)Nc2sc(C(=O)c3ccc(Br)cc3)c(N)c2C1c1ccc(C(=O)OC)cc1` (configuration not stated), the inhibition was 88.2% (active).
In the case of `C=CCCC(=O)Nc1nc(C)c(-c2csc(Nc3ccc(Cl)cc3)n2)s1`, the inhibition is reported as 56.4% (active).
In the case of `O=C(c1ccccc1)N1CCN(c2ccc([N+](=O)[O-])c(NCc3ccco3)c2)CC1`, the inhibition is reported as 82.3% (active).
In the case of `O=C1N=C(N2CCCC2)S/C1=C\c1cccc(Br)c1`, the inhibition is reported as 58.2% (active).
With `O=C(NC1=NCCS1)[C@H](Cc1ccccc1)N1C(=O)c2ccccc2C1=O` the inhibition was 57.5% (active).
`O=C(CCc1ccc(S(=O)(=O)N2CCOCC2)cc1)Nc1ccc2ccccc2c1` was tested, and the inhibition was 62.6% (active).
In the case of `COc1ccc2[nH]cc(/C=C(/C#N)S(=O)(=O)c3ccccc3)c2c1`, the inhibition is reported as 99.8% (active).
In the case of `c1ccc2c(C[n+]3csc4ccccc43)cccc2c1`, the inhibition is reported as 60.7% (active).
